BAZ2B inh: BAZ2B (human) inhibition | Q9UIF8 | AlphaScreen BAZ2B-H3K14Ac peptide displacement | Potency, µM (titrated, usually from 114 µM), without a hit: top-dose activity change, negative = inhibition, most hits filed as inhibitors | actives 4.4% (n = 360,000) | AID 504333; note: % is set by controls: 0 for no effect and ±100 for the full control effect; nearly all actives have a fitted effect of over 60% in size
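Complex of BAZ2B and biotin-H3K14Ac (50 nM apiece) forms over 30 min at RT, then faces library compounds up to 110 uM for another 30 min; AlphaScreen beads added, 20 min dark incubation, luminescence read.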
G9a inh: G9a (human) methyltransferase inhibition | Q96KQ7 | G9a H3K9 monomethylation, AlphaScreen, 2 h | Potency, µM (titrated, usually from 102 µM), for the others: top-dose activity, negative = inhibition, usual class: inhibitors | actives 8.8% (n = 350,000) | AID 504332; note: % is set by controls: 0 for no effect and ±100 for the full control effect; nearly all actives have a fitted effect of over 75% in size
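Quantitative HTS format: methyltransferase activity on a biotin-tagged H3K9 peptide is measured by AlphaScreen, using a rabbit anti-monomethyl-H3K9 antibody with streptavidin donor and anti-IgG acceptor beads. Final levels are 20 nM enzyme, 500 nM peptide, 20 uM SAM; 2 h RT.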
JMJD2A Tudor: JMJD2A Tudor domain (human) inhibition; O75164; AlphaScreen JMJD2A-Tudor / H3K4me3 peptide binding; Potency, µM (series often up to 114 µM), without a hit: at the top dose activity change, negative = inhibition, actives largely listed as inhibitors; actives 4.4% (n = 390,000); AID 504339; note: % is set by controls: 0 for no effect and ±100 for the full control effect; nearly all actives have a fitted effect of over 50% in size
L3MBTL1 block: L3MBTL1 (human) inhibition | AlphaScreen L3MBTL1–H3K9me1 peptide binding | Q9Y468 | Potency, µM (titrated, usually from 57.1 µM), for the others: at the top dose activity, negative = inhibition, hits mostly inhibitors | AID 485360 | actives 0.66% (n = 230,000); note: % is set by controls: 0 for no effect and ±100 for the full control effect; nearly all actives have a fitted effect of over 60% in size
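L3MBTL1 50 nM + b-AHA-H3(1-15)K9me1 75 nM, 30 min RT; compound added, 30 min RT; streptavidin donor/Ni-chelate acceptor beads 10 ug/mL each final, 30 min RT dark; AlphaScreen read.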
Sfp PPTase inh: Sfp phosphopantetheinyl transferase inhibition | actives 3.5% (n = 310,000) | Potency, µM, without a hit: largest response in the series, negative = inhibition, most hits filed as inhibitors | Q9F4F7 | Biochemical Sfp PPTase activity, qHTS;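 note: the enzyme is Sfp with the accession as filed and its product quenches rhodamine fluorescence; 0% = enzyme reaction without inhibitor and -100% = no enzyme wells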
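Reaction rates are the 30-min fluorescence difference (ex 525, em 598 nm) in wells containing 15 nM Sfp, 5 uM rhodamine-CoA and 12.5 uM BHQ-2-YbbR at pH 7.6 with 10 mM MgCl2.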
HP1b binding inh: inhibitors of HP1-beta chromodomain binding to methylated histone tails. AlphaScreen HP1-beta / biotin-H3K9me3 peptide binding. Potency, µM (series often up to 114 µM), for the others: at the top dose activity change, negative = inhibition, most hits filed as inhibitors. actives 0.56% (n = 390,000); note: nearly all actives have a fitted effect of over 70% in size
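Compound inhibition of the preformed complex between 50 nM HP1-beta and 50 nM biotinylated H3K9me3 peptide was read by AlphaScreen. Buffer was PBS pH 7.4 with 0.01% Tween-20. Incubations ran 30 min at room temperature, with 10 ug/mL donor/acceptor beads.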
Numbers without * were called inactive; ? = inconclusive; . = no result given; [ ] = dose if it differs, or a comment. Hits are enriched below; roughly 12% of the tested compounds scored in any of these assays. Calls come from the whole dose curve; as a rule, active = well fitted curve in the direction sought with a large enough effect; inconclusive = small, poorly fitted or top-dose-only effect, or another doubt; inactive = no such curve, though single readings can be large; an effect the other way counts as inactive or inconclusive. Potency is the fitted concentration of half-maximal effect.

SMILES	BAZ2B inh	G9a inh	JMJD2A Tudor	L3MBTL1 block	Sfp PPTase inh	HP1b binding inh
COc1ccc(C(=O)CCN2CCN(c3ccccc3OC)CC2)cc1	?	50µM*	-23%	28%	50µM*	26%
CC(C)Cc1c2c([nH]c(=S)c1C#N)CCCC2	-30%	2.2µM*	56µM*	-2%	2µM*	-24%
CC1CCC(NC(=O)c2ccc3c(c2)N(Cc2ccccc2F)C(=O)c2ccccc2S3)CC1 (configuration not stated)	-3%	-1%[59 µM]	0%	.	.	24%
CN1Cc2c(N3CCOCC3)nc3sc(C(=O)c4ccc(Br)cc4)c(N)c3c2CC1(C)C	35µM*	45µM*	45µM*	-21%	45µM*	?
CCC(=O)N1c2ccccc2CC1C(=O)NCCc1ccccc1C (configuration not stated)	-3%	20%[59 µM]	-10%	.	.	12%
CS(=O)(=O)c1ccc2nc(NC(=O)CCNC(=O)c3ccc([N+](=O)[O-])cc3)sc2c1	7%	40µM*	-1%	0%	.	29%
Cc1ccc(CNC(=O)Cn2ncc3c(C)n(Cc4ccc(Cl)cc4)c(C)c3c2=O)cc1	0%	-5%[59 µM]	-10%	.	.	13%
CCOC(=O)CC1=NN(c2ccccc2)C(=O)/C1=C\c1ccc(OC)cc1OC	11µM*	10µM*	14µM*	-10%	-17%	16µM*
CSc1ccccc1NC(=O)c1cc2ncc(Br)cn2n1	56µM*	35µM*	?	-4%[11.4 µM]	?	-10%
C=CCN=C1NN=C(c2cc(C)n(CCOC)c2C)CS1	?	-5%[59 µM]	-5%	-1%	40µM*	37%
COc1ccc(-c2coc3cc(O)ccc3c2=O)c(O)c1O	.	?	.	.	-99%	.
Cc1ccc2c(CSc3nnc(C4CC4)n3N)cc(=O)oc2c1	21%	50µM*	-15%	0%	12%	34%
COc1ccc(Br)c2oc(SC)cc(=O)c12	?	40µM*	-10%	-7%	13%	32%
CCN(CC)C(=O)[C@H]1CC(CC(=O)NC/C=C(\C)CCC=C(C)C)C(=O)N2CCc3c([nH]c4ccc(OC)cc34)[C@]12C (some centres not stated)	.	.	50µM*	-10%	.	?
CC(C)c1ccc(C2NC(=O)c3c(sc4c3CCN(C)C4)N2)cc1 (configuration not stated)	-2%	?	-21%	.	.	16%
O=C1C(Nc2ccccc2)=CC(c2ccc(Br)cc2)N1c1ccccc1 (configuration not stated)	-3%	?	4%	.	.	38%
COc1ccc(C2Nc3ccccc3C(=O)N2Cc2cccc(Cl)c2)cc1COc1ccc(NC(C)=O)cc1 (configuration not stated)	.	.	-31%	.	.	.
CCc1c(C)[nH]n(-c2nc(-c3ccccc3)cs2)c1=O	-3%	50µM*	-18%[11.4 µM]	.	5%	0%
CCOC(=O)C1CCN(S(=O)(=O)CCNC(=O)c2ccccc2)CC1	-5%	2%	-8%	4%	.	28%
CCCc1nnc(NC(=O)CCS(=O)(=O)Cc2ccccc2)s1	7%	45µM*	-7%	.	-12%	15%
COc1ccc(CN2COc3ccc4c(C)cc(=O)oc4c3C2)cc1	-6%	-35%[59 µM]	-10%	.	.	17%
O=C(O)CCC/C=C\C[C@@H]1[C@@H](CC[C@@H](O)CCc2ccccc2)[C@H](O)C[C@@H]1O	.	.	.	.	1%	.
O=C1C=CC(=O)c2c(O)c(Cl)c(Cl)c(O)c21	.	.	.	.	11µM*	.
O=C(Nn1c(-c2ccc(Br)cc2)nc2ccccc2c1=O)c1cccnc1	.	-43%	35µM*	.	23%	-11%
O=c1c2ccccc2c2ccccc2c(=O)n1-c1ccccc1	-25%	50µM*	-4%	-19%	13%	7%
SMILES	BAZ2B inh	G9a inh	JMJD2A Tudor	L3MBTL1 block	Sfp PPTase inh	HP1b binding inh
COc1ccc(NC2CCCN(C(=O)CCn3cccn3)C2)cc1 (configuration not stated)	-20%	-1%	-16%	.	17%	18%
COc1ccc(CN2C(=O)C(NC(=O)c3ccccc3C)(C(F)(F)F)N=C2c2ccccc2)cc1 (configuration not stated)	-25%	-29%[59 µM]	-21%	.	.	21%
Cc1ccc(-n2ncc3c(N4CCCCC4)ncnc32)cc1Cl	12%	10%[59 µM]	6%	.	.	75%
O=C(/C=C/c1ccco1)NCc1ccccn1	-10%	35µM*	2%	?	-65%	31%
Cc1ccnc(NC(c2ccccn2)c2c(C)[nH]c3ccccc23)c1 (configuration not stated)	-39%	?	56µM*	-8%[11.4 µM]	?	?
Cc1n[nH]c(=S)n1/N=C/c1ccc(-c2ccc(Cl)cc2)o1	.	.	-9%	.	.	44%
COc1cc(/C=C/C(=O)O)cc(S(=O)(=O)N2CCc3ccccc3C2)c1OC	-36%	89µM*	-5%	-18%	-3%	32%
COc1ccc(NC(=O)COc2ccc(C)c(C)c2)cc1S(=O)(=O)N1CCCCC1	2%	56µM*	-12%	-7%	.	31%
CCc1ccc(NC(=O)c2ccc(F)c(S(=O)(=O)N(C)C3CCCCC3)c2)cc1	7%	3%[59 µM]	-16%	.	.	10%
CCC(CC)COC(=O)C1=C(C)NC(=O)NC1c1ccc(N(C)C)cc1 (configuration not stated)	?	16µM*	?	-29%	27%	-10%
CC(=O)C1=C(O)C(=O)N(CC(=O)O)C1c1ccccc1Cl (configuration not stated)	71µM*	50µM*	?	.	-6%	23%
CN(C(=O)COC(=O)COc1ccc2ccccc2c1)c1c(N)n(Cc2ccccc2)c(=O)[nH]c1=O	5%	-37%[12.7 µM]	-19%	-4%	.	22%
Clc1ccc(Oc2ccccc2)c2ncccc12	33%	-5%[2.33 µM]	18%	.	1%	59%
CC(C)(C)C(=O)/C(=C/c1ccncc1)n1cncn1	-4%	.	-21%	3%	35µM*	17%
CN1CCN(/N=C/c2ccc(-c3ccccc3)cc2)CC1	22%	71µM*	40µM*	-17%	-14%	?

Compound activity deposited in PubChem by National Center for Advancing Translational Sciences (NCATS).
